PubChem BioAssay (NCI)
Compounds without any hit were thinned out: in the full panel of roughly 79,000, 15% have a hit. Rule as the data show it: active = growth inhibition above about 70%; inactive = the rest.

Assays:
[1] = NCI Yeast Anticancer Drug Screen. Data for the rad50 strain (AID 155);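 also: 0% = growth of vehicle-only cultures of the same strain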; conditions: S. cerevisiae rad50 strain growth inhibition; at 50.0 µM; hits give high values
Summary of the method: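 Genetically altered yeast (DNA repair pathway); compound treatment; growth inhibition vs vehicle ctrl.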

[2] = NCI Yeast Anticancer Drug Screen. Data for the mec2-1 strain (AID 157); conditions: S. cerevisiae mec2-1 strain, at 50.0 µM, hits give high values
Summary of the method: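 Yeast mec2-1 mutant treated with compound. Readout: growth inhibition vs vehicle controls.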

[3] = NCI Yeast Anticancer Drug Screen. Data for the sgs1 mgt1 strain (AID 161);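 also: 0% = growth of cultures given vehicle only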; conditions: S. cerevisiae sgs1 mgt1 strain, at 50.0 µM, hits give high values
Summary of the method: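 Inhibition of yeast growth, normalised to vehicle-treated controls, is reported for a strain bearing genetic alterations in DNA damage repair.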

[4] = NCI Yeast Anticancer Drug Screen. Data for the cln2 rad14 strain (AID 165);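 also: 0% = growth equal to vehicle treated cultures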; conditions: S. cerevisiae cln2 rad14 strain, at 50.0 µM, hits give high values
Summary of the method: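 cln2 rad14 yeast strain; compound exposure; growth inhibition read vs vehicle controls.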

[5] = NCI Yeast Anticancer Drug Screen. Data for the bub3 strain (AID 167); conditions: S. cerevisiae bub3 mutant strain, at 50.0 µM, hits give high values
Summary of the method: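 Yeast carrying a defined mutation is treated with each compound, and growth is compared with that of vehicle-exposed cells to give inhibition.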

[6] = NCI Yeast Anticancer Drug Screen. Data for the mlh1 rad18 strain (AID 175); conditions: S. cerevisiae mlh1 rad18 strain growth inhibition; at 50.0 µM; hits give high values
Summary of the method: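 Yeast w/ defined DNA-repair lesions; compound exposure; growth vs vehicle controls → % inhibition.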

Measured: growth inhibition

Cn1c(=O)c2[nH]c(=S)n(C)c2n(C)c1=O
inactive: [1] 31.8% | [2] -8.35% | [3] -2% | [4] 11.2% | [5] -13.6% | [6] 15.5%

CC(=O)NNc1nc(C)c(C(=O)/C=C/c2ccc(/C=C/C(=O)c3sc(NNC(C)=O)nc3C)cc2)s1
inactive: [1] -29.6% | [2] -3.4% | [3] -37.6% | [4] 6.25% | [5] -13.2% | [6] -35.1%

COC12NC(=O)NC(=O)C1(c1ccccc1)CC(C)O2 (stereo unspecified)
inactive: [1] -2.7% | [2] -2.15% | [3] 6.8% | [4] -7.7% | [5] -24.1% | [6] -6.6%

COC(=O)C1CCCN1C(c1ccccc1)(c1ccccc1)c1ccccc1 (stereo unspecified)
inactive: [1] -9.45% | [2] -2.2% | [3] -11.5% | [4] -2.15% | [5] 2.45% | [6] -23.5%

Cc1cc(C)c(C(=O)CCC(=O)O)c(C)c1
inactive: [1] 11.8% | [2] 7.8% | [3] 16.6% | [4] 17.9% | [5] -4.7% | [6] 16.6%

O=C(/C=C/c1ccco1)c1ccc(O)c(C(=O)O)c1
inactive: [1] -7.8% | [2] -1.25% | [3] -1% | [4] -39.5% | [5] -26.6% | [6] -2.9%

O=C(O)C#Cc1cccnc1
inactive: [1] -10.9% | [2] -14% | [3] 0.75% | [4] 6% | [5] -3.4% | [6] -16.9%

CCOC(=O)c1[nH]c2cccc3c2c1CC[C@H](NC(=O)C(F)(F)F)C3=O
inactive: [1] -5.1% | [2] 9.3% | [3] 10.8% | [4] 18.2% | [5] 0.95% | [6] 8.3%

COCCOC(=O)c1ccccc1Cl
inactive: [1] 23.7% | [2] 15.6% | [3] 16.3% | [4] 8.8% | [5] 7.1% | [6] 22.4%

CCOc1ccc(/C(O)=C/c2nc3ccccc3nc2/C=C(\O)c2ccc(OCC)cc2)cc1
inactive: [1] -2.1% | [2] -13.7% | [3] 16.4% | [4] -0.75% | [5] 36% | [6] 13.6%

Cc1nc2ccc(Cl)cc2c(-n2ccnc2)c1CCn1ccnc1
inactive: [1] -11.6% | [2] -4.6% | [3] -3.55% | [4] -0.5% | [5] 9.25% | [6] -3.7%

CC(=O)NNc1nc(C)c(C(/C=C/c2cccc([N+](=O)[O-])c2)=N/NC(=S)NN)s1
inactive: [1] 5.85% | [2] -5% | [3] 2.2% | [4] 4.35% | [5] 12.4% | [6] 12.1%

C[n+]1cccc(C(=O)c2ccccc2)c1
inactive: [1] 6.4% | [2] -4.8% | [3] 0.65% | [4] 12.1% | [5] -0.55% | [6] 6.5%

OCCN(CO)CCO
inactive: [1] -23.8% | [2] 6.35% | [3] -0.25% | [4] -2.6% | [5] 2.6% | [6] -25.2%

O=C(Cn1c(C(=O)c2ccccc2)nc2ccccc21)c1ccccc1
inactive: [1] -39.2% | [2] -16.6% | [3] -32.8% | [4] -8.95% | [5] -16.4% | [6] -18%

COc1cc2c(cc1C)C(C)(C)CCC2(C)C
inactive: [1] 7.8% | [2] -0.45% | [3] -3.1% | [4] -45.1% | [5] 20.6% | [6] 4.15%

C=CC(C)C(C)C (stereo unspecified)
inactive: [1] 3.15% | [2] 0.4% | [3] -7.55% | [4] 4.3% | [5] 8.65% | [6] -4.8%

CCN(CC)C(=N)N
inactive: [1] -11.6% | [2] -1.55% | [3] -27.2% | [4] -34.2% | [5] -22% | [6] -14.4%

C[N+]1(CCC(/C=C/c2ccc([N+](=O)[O-])cc2)=N\O)CCOCC1
inactive: [1] 17.3% | [2] -0.9% | [3] 14.8% | [4] -6.55% | [5] 1.05% | [6] 46.5%

C#CC(O)(CC)CCCC (stereo unspecified)
inactive: [1] -8.85% | [2] -13.4% | [3] 10.2% | [4] -18.5% | [5] -10.9% | [6] -4.25%

Cc1cc(Br)cc(C)c1NC(=O)C(=O)C1C(=O)C(CC2C(=O)c3ccccc3C2=O)C(=O)CC1(C)C (stereo unspecified)
inactive: [1] 36.1% | [2] 22.9% | [3] 0.75% | [4] -5.7% | [5] 4.35% | [6] 16.4%

COC(=O)C1(C)CCCC2(C)C3CC4OC4(C(C)C)CC3(O)CCC12 (stereo unspecified)
inactive: [1] -4.5% | [2] 6.85% | [3] 4% | [4] -8.4% | [5] -12.1% | [6] 42.1%

NC(=O)c1cccc[n+]1[O-]
inactive: [1] -6.25% | [2] 7.25% | [3] -12.6% | [4] 6.05% | [5] 19.6% | [6] 1.3%

COc1cccc2c1C(=O)c1c(C)c(C)c(C)c(C)c1-2
inactive: [1] 3.3% | [2] 6% | [3] 3.05% | [4] -1.7% | [5] 14.6% | [6] -10.1%

C/C=C\c1ccc2oc(-c3ccc4c(c3)OCO4)c(C)c2c1
inactive: [1] 3.2% | [2] 9.9% | [3] 6.15% | [4] -57.8% | [5] -4.6% | [6] -11.3%

CC1(C(=O)O)C2CCC(C2)C1C(=O)O (stereo unspecified)
inactive: [1] 11.8% | [2] 5.8% | [3] -2.7% | [4] -46.1% | [5] 3.7% | [6] 3.35%

CCC1(CCBr)C(=O)NC(=Nc2ccccc2)NC1=O (stereo unspecified)
inactive: [1] 5.6% | [2] -5.8% | [3] 5.9% | [4] -41.1% | [5] 9.9% | [6] -14.3%

CCOC(=O)c1sc(C(=O)OCC)c2c1-c1cccc3cccc-2c13
inactive: [1] -35.6% | [2] 13.1% | [3] 4.35% | [4] -48% | [5] 15.1% | [6] -9.95%

CCOC(=O)CCC(C#N)C(=O)OCC (stereo unspecified)
inactive: [1] 0.45% | [2] -3.9% | [3] 9.3% | [4] -10.2% | [5] 27.6% | [6] 6%

O=[N+]([O-])c1cccc(N=C2c3ccccc3CN2c2cccc([N+](=O)[O-])c2)c1
inactive: [1] -23.4% | [2] 5.8% | [3] -5.3% | [4] 26.7% | [5] 11.5% | [6] -0.4%

CC(=O)C1CCC2C3CC=C4CC(O)CCC4(C)C3CCC12C (stereo unspecified)
inactive: [1] 26.4% | [2] 18.4% | [3] 23.8% | [4] 45.3% | [5] 37% | [6] 46.6%

O=C1C(Cc2ccc(O)cc2)NC(=S)N1c1ccccc1 (stereo unspecified)
inactive: [1] 0.6% | [2] -9.85% | [3] 24.9% | [4] -2.75% | [5] 20% | [6] -19.8%

O=C1CN(Cc2ccc(Cl)cc2)CC(=O)N2CCCN12
inactive: [1] 20.8% | [2] 8% | [3] 19.7% | [4] 18.2% | [5] 10.8% | [6] 16.4%

Cc1cc2c(=O)cc(-c3ccncc3)oc2c(C(N)=O)c1C
inactive: [1] 14.8% | [2] 4.2% | [3] -12% | [4] -1% | [5] 17.6% | [6] 22.5%

O=C(O)c1ccc(C(=O)c2ccc(Cl)cc2)cc1
inactive: [1] 31.9% | [2] 44.5% | [3] 42.4% | [4] -6.35% | [5] 13.6% | [6] 34.6%

CC(C)COP(C)(=O)C(N)(C(F)(F)F)C(F)(F)F (stereo unspecified)
inactive: [1] 10.9% | [2] 8% | [3] 35.6% | [4] 25.8% | [5] 40.1% | [6] -12.4%

CCc1c(O)c2c(=O)n(C)c(=O)n3c4ccccc4n(c1=O)c23
inactive: [1] 40.4% | [2] 41.4% | [3] 45.7% | [4] 26.8% | [5] 38.9% | [6] 39.8%

CC1CCC(NC2=NCCO2)C(C)C1 (stereo unspecified)
inactive: [1] -20.4% | [2] 0.4% | [3] -3.85% | [4] -29.4% | [5] -14.1% | [6] -3.35%

COc1ccc(NC(=O)Oc2ccc3c(C)cc(=O)oc3c2)c(OC)c1 (tested in a mixture with another compound)
inactive: [1] -3.7% | [2] -6.2% | [3] -22.6% | [4] -19.7% | [5] 1.8% | [6] 12.3%

CCOC(=O)c1cn(C2OC(COC(=O)c3ccccc3)C(OC(=O)c3ccccc3)C2OC(=O)c2ccccc2)c(=O)nc1N (stereo unspecified)
inactive: [1] -1.05% | [2] -12.2% | [3] 18% | [4] -32% | [5] 7.45% | [6] -7.15%

CC1=CC(=O)C(O)C2(C)C(CCC3(C)OCCO3)C=C(O[Si](C)(C)C(C)(C)C)CC12 (stereo unspecified)
inactive: [1] 21.6% | [2] -2.5% | [3] 1.2% | [4] 18.4% | [5] 5.15% | [6] 7%
